TDP1 cell noCPT: qHTS for Inhibitors of human tyrosyl-DNA phosphodiesterase 1 (TDP1): qHTS in cells in absence of CPT; Potency, µM (titrated, usually from 46.2 µM), for the others: top-dose activity change, negative = growth inhibition, usual class: inhibitors; DT40 Tdp1-/- hTDP1 cells, no CPT, ATP luminescence, 48 h; 420,000 compounds, 15% hits; further: potency means the concentration at half of the fitted maximal effect; nearly all actives have a fitted effect of over 55% in size
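Seeded 400 DT40-hTDP1 cells/well (vehicle DMSO, no 20 nM CPT); pinned compounds; ≥48 hr at 37 °C; CellTiter-Glo luminescence as viability measure.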
HT1080-NT tox: kills 2HG-producing HT-1080-NT fibrosarcoma cells; HT-1080-NT fibrosarcoma viability, CellTiter-Glo ATP luminescence, 48 h; Potency, µM (series often up to 46.1 µM), for the others: top-dose activity, negative = less viability, actives largely listed as cytotoxic; 360,000 compounds, 1.6% hits;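 further: NT is the 2HG producing partner of a matched IDH1 knockdown line; potency means the concentration at half of the fitted maximal effect; 0% = DMSO-treated cells and -100% = media-only wells without cells; nearly all actives have a fitted effect of over 55% in size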
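A 48-hour cytotoxicity screen used HT-1080-NT cells plated 2 hours before compound delivery. ATP-based CellTiter-Glo luminescence measured viability, normalized to DMSO and no-cell controls.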
IL-1B inflam inh: inflammasome signaling inhibition, IL-1 beta readout; THP-1 LPS/ATP IL-1B secretion, AlphaLISA, 16 h; stronger effect = lower value; activity change, % at 57.5 µM; 360,000 compounds, 4.7% hits; AID 743279; in the data active means activity change below about -50%; inconclusive means mostly about -30% to -49%
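Secreted IL-1B measured by AlphaLISA bead assay after 16 h compound exposure of THP-1 cells; compounds (final up to 57.5 uM) added 1 h before LPS (250 ng/mL) and ATP (1.25 mM) stimulation; lower signal means less secretion.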
DT40 TDP1 CPT: growth inhibition of DT40 Tdp1-/-;hTDP1 cells with camptothecin (screen for TDP1 inhibitors). chicken DT40 Tdp1-/-;hTDP1 cells + 20 nM CPT, ATP luminescence, 48 h. Potency, µM (highest dose often 46.2 µM), inactives show at the highest dose activity change, negative = growth inhibition, usual class: inhibitors. 420,000 compounds, 12% hits. AID 686979; further: potency means the concentration at half of the fitted maximal effect; nearly all actives have a fitted effect of over 55% in size
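Chicken DT40 Tdp1-/- cells complemented with human TDP1, 400 cells/well, exposed to compounds plus 20 nM camptothecin for at least 48 h at 37 C; viability read as ATP content by CellTiter-Glo luminescence.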
HT1080 IDH1KD tx: toxicity to HT-1080 IDH1 knockdown cells (counter line); HT-1080 IDH1 knockdown viability, ATP luminescence, 48 h; Potency, µM (series often up to 46.1 µM), for the others: at the highest dose activity, negative = toxicity, actives largely listed as cytotoxic; 360,000 compounds, 2% hits; AID 686971;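 further: potency means the concentration at half of the fitted maximal effect; 0% = DMSO wells and -100% = cell-free medium wells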
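HT-1080-IDH1KD cells (IDH1 knocked down), 750/well in RPMI with 5% FBS, treated with compound 48 h at 37 degrees C. Viability by CellTiter-Glo luminescence, normalised to DMSO and no-cell wells; concentration-response curves classed.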
* hit, by the source's call; i = inactive; ? = inconclusive; · = no result given; [ ] = remark or other dose. Compounds with a hit are over-represented: about 19% of the library has one in this group of screens. Unless noted, the call rests on the fitted dose curve; in most records, active means well fitted curve in the direction sought with a large enough effect; inconclusive means small, poorly fitted or top-dose-only effect, or another doubt; inactive means no such curve, though single readings can be large; an effect the other way counts as inactive or inconclusive. Unless noted, on the % scale 0 is the no-effect control and ±100 the full control effect.

SMILES	TDP1 cell noCPT	HT1080-NT tox	IL-1B inflam inh	DT40 TDP1 CPT	HT1080 IDH1KD tx
CCc1nc2ccccc2c(C(=O)O)c1C	2%	13%	69	1%	12%
COc1ccccc1/C=C(\C)C(=O)c1c(C)cc(C)[nH]c1=O	13%	9%	0	-1%	8%
Cc1ccc(OCC(=O)Nc2nc(C)c(Cl)cc2Cl)c([N+](=O)[O-])n1	7%	0%	-1	-12%	14%
c1ccc(C2=Nc3c(ccc4ccccc34)C(c3ccncc3)=NN2)cc1	21µM*	?	-2	8.2µM*	21µM*
COc1cc(OC)cc(C(=O)N/N=C/c2ccc(OC)c(COc3ccc4ccccc4c3)c2)c1	6.5µM*	?	39	4.1µM*	21µM*
C/C(=N\NC(=O)c1ccccc1)c1ccccc1Br	0.65µM*	?	0	0.82µM*	?
COc1ccc(NC(=O)CN2C(=O)NC(c3ccccc3)(c3ccccc3)C2=O)cc1OC	-29%	-14%	-18	?	-20%
COc1ccccc1-c1cc(NC(C)=O)c2ncc(-c3ccccc3)n2c1	9.2µM*	23µM*	-28	21µM*	?
Cc1c(Cl)c([N+](=O)[O-])nn1CCCC(=O)NCCc1ccccc1	2%	24%	40	6%	-1%
CC(C)c1cccc(C(C)C)c1NC(=S)Nc1cccc(Cl)c1	21µM*	7%	·	?	0%
O=C(CCC1N=C2c3ccccc3N=C(SCc3ccccc3F)N2C1=O)NCc1ccccc1 (configuration not stated)	18µM*	·	·	?	·
CCCN=C(N)/C(C(=O)OCC)=C(\O)c1ccc(OC)cc1	-9%	5%	-9	-10%	14%
Cc1cc(Br)ccc1NC(=S)N1CCOCC1	4%	6%	-26	2%	2%
CC1SC(c2ccc(F)cc2)N(CCc2ccccc2)C1=O (configuration not stated)	23µM*	-2%	-5	1%	11%
COc1ccc(-c2cc(C(F)(F)F)nc(SCC(=O)N3CC(C)OC(C)C3)n2)cc1OC (configuration not stated)	1%	0%	-11	-17%	-1%
COc1cccc(-c2nc(S(=O)(=O)c3ccccc3)c(N3CCC(C)CC3)o2)c1	8.2µM*	·	·	?	·
COc1ccccc1N=C1SC(C(=O)Nc2cccc(Cl)c2Cl)C(N)=C1C(N)=O (configuration not stated)	3.3µM*	15µM*	-23	2.9µM*	?
O=C(CN(CCO)c1ccccc1)Nc1ccc(Cl)c(S(=O)(=O)N2CCOCC2)c1	?	7%	8	?	-26%
O=c1c2cc3c(nc2ncn1Cc1ccccc1F)CCCC3	?	·	·	18µM*	·
COC(=O)c1ccc2nc(NC(=O)CCS(=O)(=O)c3ccccc3)sc2c1	9.2µM*	-7%	15	8.2µM*	-2%
CC(=O)c1ccc(Nc2nc(C(N)CCc3ccccc3)cs2)cc1 (configuration not stated)	16µM*	21µM*	?	?	?
O=C(NCC(=O)N1CC=C(c2ccccc2)CC1)c1ccco1	12%	6%	4	14%	-6%
CCCCCCNc1ccc(/C=C/c2ccnc3ccccc23)cc1	13µM*	·	·	16µM*	·
Cc1ccc(CS(=O)(=O)c2ncc(Cl)c(C(=O)Nc3nc4ccc(F)cc4s3)n2)cc1	2.6µM*	·	·	5.2µM*	·
Cc1cc(NC(=O)C2CCCCC2)ccc1NC(=O)c1ccccc1Cl	-25%	-23%	18	-3%	?
SMILES	TDP1 cell noCPT	HT1080-NT tox	IL-1B inflam inh	DT40 TDP1 CPT	HT1080 IDH1KD tx
Cc1ccc(NCc2nc3ccccc3n2C)c(C)c1	?	-16%	-17	?	-10%
O=C(CN1C(=O)S/C(=C/c2ccncc2)C1=O)Nc1ccccc1	?	-5%	-16	23µM*	0%
O=C(C1=C[C@H](c2ccc(C(F)(F)F)cc2)C[C@H](OCc2ccc(CO)cc2)O1)N1CCN(Cc2ccc3c(c2)OCO3)CC1	?	-28%	·	?	-26%
COc1cc(C2/C(=C(\O)c3ccc4c(c3)OCCO4)C(=O)C(=O)N2c2nnc(C)s2)cc(OC)c1OC (configuration not stated)	18%	3%	41	1%	11%
COc1ccc(CNC(=O)Cn2c(=O)ccc3cc(S(=O)(=O)N4CCCC4)ccc32)cc1	-24%	·	·	-11%	·
O=C(CN1C(=O)C2CCCCN2c2ccc(C(=O)N3CCCC3)cc21)NCc1cccc(F)c1 (configuration not stated)	-16%	·	·	-22%	·
Cc1noc(C)c1C(=O)N1CCCC(N2CCN(c3cccc(C(F)(F)F)c3)CC2)C1 (configuration not stated)	-20%	-4%	16	-17%	-3%
COC(=O)c1ccc(Cl)cc1NC(=O)Nc1nnc(N2CCCC2)s1	-13%	·	·	2%	·
Brc1cnc2nc[nH]c2c1	-13%	13%	9	-2%	4%
COc1ccc(Nc2nc(-c3sc(C)nc3C)cs2)c(OC)c1	8.2µM*	?	-14	6.5µM*	16µM*
Cc1cnc(CNC(=O)c2csc([C@@H]3O[C@H](CO)[C@H](O)[C@H](O)[C@H]3O)n2)cn1	6%	11%	0	-3%	4%
COc1cccc2cc(C(=O)N(Cc3cccs3)Cc3cccs3)c(=O)oc12	?	·	·	-7%	·
CC(=O)c1ccc(NC(=O)COC(=O)c2c3c(nc4ccccc24)/C(=C\c2cccs2)CCC3)cc1	16µM*	-21%	-51*	13µM*	?
CN(C(=S)Nc1ccc(Oc2ccccc2)cc1)C1CCCCC1	26µM*	-2%	-100*	?	?
COc1cc(NC(=O)c2cc(Cl)ccc2Cl)ccc1NC(=O)c1cc2ccccc2o1	4.6µM*	·	·	5.8µM*	·
Cn1c(SCCOc2ccccc2)nnc1-c1ccc(NC(=O)CCc2ccccc2)cc1	-11%	·	·	2%	·
COc1ccc(Cl)cc1CC1(C)C(=O)Nc2ccc(S(=O)(=O)NC3CCCCC3)cc21 (configuration not stated)	?	?	-9	23µM*	?
NC(=O)Cn1nnc(-c2ccc(CN3CCCCC3)cc2)n1	-2%	5%	6	-1%	1%
Cc1cc(C)n2c(Nc3ccc4c(c3)OCCO4)c(CCc3ccccc3)nc2n1	5.8µM*	?	10	8.2µM*	-29%

Bioassay records deposited in PubChem BioAssay by National Center for Advancing Translational Sciences (NCATS).
